The whole screen tested about 5,500 compounds, of which about 2,000 (36%) were called active. Roughly 18% stayed inconclusive and do not appear here. No stated cut-off is given here; in the data, active means normalized growth mostly below about 0.91 (no sharp cut-off); inconclusive means no clear call, values can overlap the other calls; inactive means mostly above about 0.92. The list shows a part of the results.
Experiment: chemical genetic growth profiling, strain panel (AID 1159580);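 further: tested at 20 µM; growth read once vehicle control cultures reached saturation at 30 °C; 1 = growth at the plate median or of vehicle wells; lower values mean less growth of the strain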
Settings: growth OD

Measured: normalized growth

CC(C)=CCC/C(C)=C/CO
inactive: S. cerevisiae deletion strains, locus YJR075W, strain HOC1, active compounds read low 1.01 | S. cerevisiae deletion strains, locus YKL009W, strain mrt4, active compounds read low 0.918 | S. cerevisiae deletion strains, locus YKL068W, active compounds read low 0.993 | S. cerevisiae deletion strains, locus YKL085W, strain MDH1 (second series), active compounds read low 0.98 | S. cerevisiae deletion strains, locus YKL085W, strain MDH1, active compounds read low 0.98 | S. cerevisiae deletion strains, locus YKL160W, strain elf1, active compounds read low 1.01 | S. cerevisiae deletion strains, locus YKL190W, strain CNB1, active compounds read low 1.01 | S. cerevisiae deletion strains, locus YKR001C, strain vps1, active compounds read low 0.99 | S. cerevisiae deletion strains, locus YKR026C, strain gcn3, active compounds read low 0.985 | S. cerevisiae deletion strains, locus YKR091W, strain srl3, active compounds read low 0.986 | S. cerevisiae deletion strains, locus YLL001W, strain dnm1, active compounds read low 0.994 | S. cerevisiae deletion strains, locus YLL026W, active compounds read low 0.998 | S. cerevisiae deletion strains, locus YLL041C, strain sdh2, active compounds read low 0.98 | S. cerevisiae deletion strains, locus YLR027C, strain aat2, active compounds read low 0.996 | S. cerevisiae deletion strains, locus YLR039C, strain RIC1, active compounds read low 1.01 | S. cerevisiae deletion strains, locus YLR058C, strain SHM2, active compounds read low 1.01 | S. cerevisiae deletion strains, locus YLR102C, strain apc9, active compounds read low 0.991 | S. cerevisiae deletion strains, locus YLR113W, strain HOG1, active compounds read low 0.984 | S. cerevisiae deletion strains, locus YLR221C, strain rsa3, active compounds read low 0.947 | S. cerevisiae deletion strains, locus YLR258W, strain gsy2, active compounds read low 1 | S. cerevisiae deletion strains, locus YLR262C, strain YPT6 (second series), active compounds read low 0.978 | S. cerevisiae deletion strains, locus YLR262C, strain YPT6, active compounds read low 1.03 | S. cerevisiae deletion strains, locus YLR268W, strain sec22, active compounds read low 0.966 | S. cerevisiae deletion strains, locus YLR320W, strain mms22, active compounds read low 0.96 | S. cerevisiae deletion strains, locus YLR330W, strain CHS5, active compounds read low 1.01 | S. cerevisiae deletion strains, locus YLR342W, strain FKS1 (second series), active compounds read low 1.04 | S. cerevisiae deletion strains, locus YLR342W, strain FKS1, active compounds read low 0.974 | S. cerevisiae deletion strains, locus YLR357W, strain rsc2, active compounds read low 0.986 | S. cerevisiae deletion strains, locus YLR370C, strain arc18, active compounds read low 0.983 | S. cerevisiae deletion strains, locus YLR371W, strain rom2, active compounds read low 0.985 | S. cerevisiae deletion strains, locus YLR384C, strain iki3, active compounds read low 0.981 | S. cerevisiae deletion strains, locus YLR418C, strain cdc73, active compounds read low 0.975 | S. cerevisiae deletion strains, locus YML016C, strain PPZ1, active compounds read low 1.02 | S. cerevisiae deletion strains, locus YML032C, strain rad52, active compounds read low 0.991 | S. cerevisiae deletion strains, locus YML120C, strain ndi1, active compounds read low 1.01 | S. cerevisiae deletion strains, locus YML124C, strain tub3, active compounds read low 0.991 | S. cerevisiae deletion strains, locus YMR058W, strain fet3, active compounds read low 0.972 | S. cerevisiae deletion strains, locus YMR078C, strain ctf18, active compounds read low 0.98 | S. cerevisiae deletion strains, locus YMR125W, strain sto1, active compounds read low 1.01 | S. cerevisiae deletion strains, locus YMR129W, active compounds read low 0.994 | S. cerevisiae deletion strains, locus YMR205C, strain PFK2, active compounds read low 1.01 | S. cerevisiae deletion strains, locus YMR223W, strain ubp8, active compounds read low 1.01 | S. cerevisiae deletion strains, locus YMR231W, strain pep5, active compounds read low 0.983 | S. cerevisiae deletion strains, locus YMR263W, strain SAP30, active compounds read low 1.02 | S. cerevisiae deletion strains, locus YMR307W, strain GAS1, active compounds read low 1.01 | S. cerevisiae deletion strains, locus YNL067W, strain RPL9B, active compounds read low 1.01 | S. cerevisiae deletion strains, locus YNL071W, strain lat1, active compounds read low 0.988 | S. cerevisiae deletion strains, locus YNL128W, strain TEP1, active compounds read low 1.01 | S. cerevisiae deletion strains, locus YNL153C, strain GIM3, active compounds read low 0.998 | S. cerevisiae deletion strains, locus YNL183C, strain NPR1, active compounds read low 0.991 | S. cerevisiae deletion strains, locus YNL209W, strain ssb2, active compounds read low 0.99 | S. cerevisiae deletion strains, locus YNL233W, strain BNI4, active compounds read low 1.01 | S. cerevisiae deletion strains, locus YNL248C, strain rpa49, active compounds read low 0.969 | S. cerevisiae deletion strains, locus YNL250W, strain rad50, active compounds read low 0.992 | S. cerevisiae deletion strains, locus YNL271C, strain bni1, active compounds read low 0.975 | S. cerevisiae deletion strains, locus YNL298W, strain CLA4, active compounds read low 0.991 | S. cerevisiae deletion strains, locus YNL307C, strain MCK1, active compounds read low 1 | S. cerevisiae deletion strains, locus YNL322C, strain KRE1 (second series), active compounds read low 0.984 | S. cerevisiae deletion strains, locus YNL322C, strain KRE1, active compounds read low 1.01 | S. cerevisiae deletion strains, locus YNR049C, strain mso1, active compounds read low 0.984 | S. cerevisiae deletion strains, locus YNR052C, strain pop2, active compounds read low 0.987 | S. cerevisiae deletion strains, locus YOL006C, strain TOP1, active compounds read low 0.999 | S. cerevisiae deletion strains, locus YOL012C, strain htz1 0.813 | S. cerevisiae deletion strains, locus YOL147C, strain pex11, active compounds read low 0.996 | S. cerevisiae deletion strains, locus YOR001W, strain rrp6, active compounds read low 0.923 | S. cerevisiae deletion strains, locus YOR061W, strain CKA2, active compounds read low 1.02 | S. cerevisiae deletion strains, locus YOR069W, strain VPS5, active compounds read low 1.01 | S. cerevisiae deletion strains, locus YOR070C, strain gyp1, active compounds read low 0.987 | S. cerevisiae deletion strains, locus YOR080W, strain dia2, active compounds read low 0.987 | S. cerevisiae deletion strains, locus YOR083W, strain WHI5, active compounds read low 1.02 | S. cerevisiae deletion strains, locus YOR106W, strain vam3, active compounds read low 1.02 | S. cerevisiae deletion strains, locus YOR136W, strain idh2, active compounds read low 0.994 | S. cerevisiae deletion strains, locus YOR144C, strain elg1, active compounds read low 0.994 | S. cerevisiae deletion strains, locus YOR184W, strain ser1, active compounds read low 0.949 | S. cerevisiae deletion strains, locus YOR231W, strain MKK1, active compounds read low 0.983 | S. cerevisiae deletion strains, locus YOR265W, strain rbl2, active compounds read low 0.989 | S. cerevisiae deletion strains, locus YOR270C, strain vph1, active compounds read low 0.953 | S. cerevisiae deletion strains, locus YOR290C, strain snf2, active compounds read low 1 | S. cerevisiae deletion strains, locus YOR316C, strain cot1, active compounds read low 0.992 | S. cerevisiae deletion strains, locus YPL051W, strain arl3, active compounds read low 0.996 | S. cerevisiae deletion strains, locus YPL055C, strain LGE1, active compounds read low 1.04 | S. cerevisiae deletion strains, locus YPL078C, strain atp4, active compounds read low 1.01 | S. cerevisiae deletion strains, locus YPL106C, strain sse1, active compounds read low 0.977 | S. cerevisiae deletion strains, locus YPL240C, strain hsp82, active compounds read low 0.99 | S. cerevisiae deletion strains, locus YPL241C, strain CIN2, active compounds read low 1 | S. cerevisiae deletion strains, locus YPL256C, strain CLN2, active compounds read low 1.05 | S. cerevisiae deletion strains, locus YPR119W, strain clb2, active compounds read low 0.991 | S. cerevisiae deletion strains, locus YPR141C, strain kar3, active compounds read low 0.991 | S. cerevisiae deletion strains, locus YPR163C, strain tif3, active compounds read low 0.987 | S. cerevisiae deletion strains, locus YPR167C, strain met16, active compounds read low 0.995 | S. cerevisiae deletion strains, strain wtn01, active compounds read low 0.987 | S. cerevisiae strains, strain wild type, active compounds read low 1.02
